# High-throughput results: PubChem BioAssay, Paczesny and Yang Labs, IUPUI and University of Michigan
# The entries come from a sample that favours hits as a whole.
# ST2 inh = IL1RL1 inhibition; Q01638; AlphaLISA ST2-Fc/biotin-IL-33 interaction, 1 h; inhibition, % for hits at 17 µM; 2.3% of 78,000 active; in the data active means inhibition above about 30%
# Target sequence (Q01638 whole entry, looked up): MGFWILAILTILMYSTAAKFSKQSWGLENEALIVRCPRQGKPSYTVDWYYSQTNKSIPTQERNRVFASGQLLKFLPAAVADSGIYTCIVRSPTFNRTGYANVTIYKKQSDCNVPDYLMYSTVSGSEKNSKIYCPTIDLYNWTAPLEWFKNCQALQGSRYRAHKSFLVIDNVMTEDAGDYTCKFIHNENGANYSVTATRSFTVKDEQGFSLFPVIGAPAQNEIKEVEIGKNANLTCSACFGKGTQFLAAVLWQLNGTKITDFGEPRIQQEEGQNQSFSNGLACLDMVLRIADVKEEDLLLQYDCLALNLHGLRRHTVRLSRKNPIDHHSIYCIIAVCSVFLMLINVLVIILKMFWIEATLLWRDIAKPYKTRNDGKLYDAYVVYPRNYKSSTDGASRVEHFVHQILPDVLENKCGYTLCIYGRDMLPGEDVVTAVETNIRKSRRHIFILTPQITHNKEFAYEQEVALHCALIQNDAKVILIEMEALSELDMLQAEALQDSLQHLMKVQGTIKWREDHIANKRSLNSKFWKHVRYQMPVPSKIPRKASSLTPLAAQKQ
# Numbers stand for hits; - = inactive.
SMILES,ST2 inh
COc1cccc2c1OC1(C)CC2NC(=O)N1c1cccc(Cl)c1 (stereo not given),-
CC(C)CN(Cc1ccsc1)C(=O)c1ncc(F)cc1F,-
NC(=O)COc1ccc(C(=O)N[C@@H]2CN(Cc3ccc(CO)o3)CCC[C@H]2O)cc1,-
Cn1ccnc1C(=O)N(CCO)CCSc1ccc(Cl)cc1,-
Cc1ccc(C2(O)CCN(C(=O)Cc3c[nH]c4ccccc34)CC2)nc1,-
COc1ccccc1-c1ccnc(N[C@H]2CO[C@H]3[C@@H]2OC[C@@H]3NC(C)=O)n1,-
Cc1ccc2c(-c3cc4c(n(CC5CC5)c3=O)CCN(C(=O)Cc3c(C)noc3C)C4)cccc2n1,-
Cc1cc(C)[n+]2c(c1C#N)SCC2C(Br)c1ccccc1 (stereo not given),58%
O=C(CNS(=O)(=O)c1ccc(Br)s1)N1CCC(Cc2ccccc2)CC1,-
Cc1ccc(S(=O)(=O)Cc2noc([C@@H]3C[C@@H](O)CN3Cc3c[nH]c4ccccc34)n2)cc1,-
CCOc1ccccc1C1C(C(=O)OC(C)CC)=C(C)NC2=C1C(=O)C(C(=O)OC)C(C)C2 (stereo not given),-
O=C1N=C(N2CCCC2)S/C1=C/c1cccc(O)c1,-
CN(C)c1ccc(C2C3=C(CCCC3=O)Nc3nc(SCc4ccccc4)[nH]c(=O)c32)cc1 (stereo not given),-
COc1ccc(C(=O)CSc2nnc(C(O)c3ccccc3)n2-c2ccccc2)cc1 (stereo not given),-
Cn1c(=NC(=O)C2CCCCC2)sc2ccccc21,-
CCOC(=O)C1(Cc2cccc(OC)c2)CCN(Cc2cc(C(C)C)n[nH]2)CC1,-
CCOC(=O)Cn1c(=O)n(-c2ccc(C)c(C)c2)c2nc(-c3c(C)cc(C)cc3C)nc(C(N)=O)c21,-
CC(C)COc1ccc2c(c1)c1c3c(nccn32)CCC1,38.0%
Cc1cc(Br)ccc1NC(=O)CCS(=O)(=O)c1ccc(Br)s1,-
O=C(O)/C=C1\NC(=O)c2ccccc21,-
Cc1ccc(N2NC(=O)/C(=C/c3ccc(OCc4ccccc4)cc3)C2=O)cc1Cl,-
COC(=O)CSc1nc2c(c(=O)[nH]c(=O)n2C)n1C,-
CC(=O)NC(C(N)=O)C(SCc1ccccc1)c1c[nH]c2ccccc12 (stereo not given),-
O=C1C[C@H](N2C(=O)c3ccccc3C2=O)[C@H]2CO[C@@H]1O2,-
COCCn1c(CNC(=O)c2cccc(OC)c2)nc2cccnc21,-
SMILES,ST2 inh
O=C1NC(=O)c2cc(Nc3ccccc3)c(Nc3ccccc3)cc21,-
O=C(CSCc1ccccc1)Nc1c(C(=O)Nc2ccc(F)cc2)oc2ccccc12,-
CC(C)Cn1cc(C(=O)N(C)Cc2cc3ccccc3s2)c(=O)c(C(=O)N2CCCCCC2)c1,-
CC1=C(C(=O)Nc2ccccc2)C(c2ccc(F)cc2)n2c(s/c(=C\c3cccs3)c2=O)=N1 (stereo not given),-
CC(C)(C)C1CCC2(CC1)SCC(=O)N2c1ccc(Cl)cc1 (stereo not given),36.0%
O=C(Cc1c(C(=O)O)[nH]c2ccccc12)Nc1ccc(Oc2ccccc2)cc1,-
Cc1nc(CN(C)C2CCN(c3cccc(C)c3C)CC2)no1,-
O=C1c2ccccc2C(=O)[C@H]2C3c4ccccc4C(c4ccccc43)[C@@H]12,32%
COc1ccc(-c2nc3sccn3c2Nc2ccc3c(c2)OCO3)cc1,30%
O=c1oc2ccc(Br)cc2cc1-c1nc(-c2cccs2)cs1,30.0%
COc1ccccc1-n1cc(C(=O)NC(C)c2cnn(-c3ccccn3)c2C)cn1 (stereo not given),-
C=CCSc1nnc2n(C)c(=O)c3c(n12)-c1ccccc1CC31CCCCC1,38%
COc1ccc2cc3cc(C(=O)Nc4ccccc4F)sc3nc2c1,41%
CN1c2ccccc2N(C)C1c1ccc2c(c1)OCO2,-
CCN1CCN(C(=O)C2CC(=O)N(c3ccc(F)c(Cl)c3)C2)CC1 (stereo not given),-
COc1ccc(-c2noc([C@@H]3C[C@H](NC(=O)NC(C)C)CN3C)n2)cc1,42%
CN1C(=O)C(O)(CC(=O)c2cccc([N+](=O)[O-])c2)c2ccccc21 (stereo not given),-
O=C(NC(Nc1ccc(C(F)(F)F)cc1Cl)C(Cl)(Cl)Cl)c1cccnc1 (stereo not given),63%
CC(=O)Nc1ccc(S(=O)(=O)N[C@H]2C[C@@H](c3nc(-c4ccc5c(c4)OCO5)no3)N(C)C2)cc1,-
CN(C)c1ccc(C2OCC3(CO2)SC(=O)NC3=O)cc1 (stereo not given),-
CN(C(=O)Cn1c(=O)n(-c2ccc(F)cc2F)c(=O)c2sccc21)c1ccccc1,47.0%
O=[N+]([O-])c1ccc(OCCO)c(OCCO)c1,-
COc1ccc(C(=O)Nc2nc(-c3cc4ccccc4oc3=O)cs2)cc1OC,38%
C(=C\c1cnc2n[nH]nc2c1)/c1ccccc1,-
CCC1Oc2ccccc2N(CC(=O)NCCN2CCCC2)C1=O (stereo not given),-
SMILES,ST2 inh
COc1ccc(N2CCN(C(=O)c3cc4cc5ccc(OC)cc5nc4s3)CC2)cc1,-
Oc1ccc(-c2[nH]ncc2Oc2ccccc2)c(O)c1,-
O=C(CC(=O)Nc1nccs1)Nc1nccs1,-
CCn1c(C2CCNCC2)nn(Cc2ccc(C(F)(F)F)nc2)c1=O,-
Cc1ccc2nc(CN(C)Cc3cnc(C)[nH]3)[nH]c2c1,-
CC(C)Cn1nc(-c2ccccc2)c2ccccc2c1=O,-
CCOC(=O)c1c(NC(=O)c2ccc(Br)o2)sc(C(C)=O)c1C,-
Cc1ccc2nc(-c3cc(N=Cc4cccc([N+](=O)[O-])c4O)ccc3O)[nH]c2c1,36%
COc1ccc(NC(=O)CSc2ncccn2)cc1,-
Cc1cc(C)c(S(=O)(=O)Nc2ccccc2C)c(C)c1,-
COC(=O)c1cccc(NC(=S)N[C@H]2CO[C@H]3[C@@H]2OC[C@H]3OCc2ccccc2)c1,-
Cc1ccc(Oc2ccc(C(F)(F)F)cc2NC(=O)c2cccnc2)cc1,-
CN(C)c1ccc(C2SCCN2C(=O)c2ccc([N+](=O)[O-])cc2)cc1 (stereo not given),30%
Cc1cccc(NC(c2ccc(F)cc2)c2ccc3cccnc3c2O)n1 (stereo not given),30%
Cc1ccn2cc(-c3ccc(Cl)cc3)nc2c1,-
Cc1ccc(S(=O)(=O)Cc2noc([C@@H]3C[C@@H](O)CN3Cc3ccc(S(C)(=O)=O)cc3)n2)cc1,-
CCC(C(=O)Nc1cccc(C)n1)c1ccccc1 (stereo not given),-
CCN1CCN(Cc2cc(C(=O)NCC3C4CC5CC(C4)CC3C5)no2)CC1 (stereo not given),-
COc1ccc2oc(=O)c(NC(=O)/C=C/c3ccc(Cl)cc3Cl)cc2c1,-
COc1ccc(NS(=O)(=O)c2cccc(C(=O)Nc3ccccc3C(=O)O)c2)cc1,-
C#CCn1c(=NC(=O)CSCC(=O)Nc2cc(C)on2)sc2ccccc21,-
FC(F)Oc1ccc(CN2CCOc3ccc(CN4CCC(Oc5cccnc5)CC4)cc3C2)cc1,-
C/C=C/CN1CCC=C(CNC(=O)c2ccccc2NC(C)=O)C1,-
Cc1cccc(N2C(=O)CC(Sc3nccc(C)n3)C2=O)c1 (stereo not given),-
COCCC1CCCCN1C(=O)c1ccc(OC2CCN(C(=O)COC)CC2)cc1 (stereo not given),-
Cn1ccnc1Sc1nc2c(c(=O)n(C)c(=O)n2C)n1Cc1ccc(Cl)c(Cl)c1,-
Cc1ccccc1OCCn1cc(C=C2C(=O)N(C)C(=O)N(C)C2=O)c2ccccc21,-
Cc1ccc(C(=O)Nc2ccc(Cl)c(N3CCCS3(=O)=O)c2)cc1C,-
O=C(O)C[C@@H]1CCN(C(=O)Cc2cccs2)C[C@@H]1CCN1CCOCC1,54.0%
CC(C)C(=O)N1c2ccccc2NC2=C(C(=O)CC(c3ccccc3)C2)C1c1ccccc1 (stereo not given),-
